# Hits are enriched below; roughly 10% of the tested compounds scored in any of these assays.
# G9a inh: blocks human histone lysine methyltransferase G9a; G9a H3K9 monomethylation, AlphaScreen, 2 h; Q96KQ7; hit rate 8.8% among 350,000; Potency, µM (series often up to 102 µM), for the others: top-dose activity, negative = inhibition, actives largely listed as inhibitors; further: potency means the concentration at half of the fitted maximal effect; on the % scale 0 is the no-effect control and ±100 the full control effect; nearly all actives have a fitted effect of over 75% in size
#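 Readings reflect AlphaScreen signal from monomethyl-H3K9 antibody detection. HMT at 20 nM; substrate b-H3K9 500 nM; cofactor SAM 20 uM; 2 h RT reaction; compounds tested as titrations in qHTS with 15 min preincubation.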
# HP1b chromo inh: blocks HP1-beta chromodomain binding to methylated histone tails | hit rate 0.56% among 390,000 | Potency, µM (doses to about 114 µM), for inactives: top-dose activity change, negative = inhibition, most hits filed as inhibitors | AlphaScreen HP1-beta / biotin-H3K9me3 peptide binding | AID 540317 | P83916; further: potency means the concentration at half of the fitted maximal effect; nearly all actives have a fitted effect of over 70% in size
#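 HP1-beta protein (50 nM final) preincubated 30 min at room temperature with biotinylated H3(1-18)K9me3 peptide (50 nM) in PBS pH 7.4, 0.01% Tween-20, then compound added for 30 min. AlphaScreen streptavidin donor/nickel chelate acceptor beads (10 ug/mL final), 30 min dark, luminescence read.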
# CtBP-E1A inh: blocks the CtBP interaction with E1A; AlphaScreen GST-E1A/His-CtBP binding, 1536-well; hits give low values; activity change, % (concentration not given with the values); hit rate 0.49% among 340,000; AID 651724; in the data active means activity change below about -65%; inconclusive means mostly about -30% to -63%; further: on the % scale 0 is the no-effect control and ±100 the full control effect
#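 Homogeneous bead-based format: GST-tagged E1A captured on glutathione donor beads, His-tagged CtBP on nickel acceptor beads; compounds precede bead addition by 2 h at 37 °C.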
# JMJD2A Tudor inh: inhibitors of human JMJD2A Tudor domain. Potency, µM (highest dose often 114 µM), for the others: at the top dose activity change, negative = inhibition, hits mostly inhibitors. AID 504339. hit rate 4.4% among 390,000. AlphaScreen JMJD2A-Tudor / H3K4me3 peptide binding. O75164; further: potency means the concentration at half of the fitted maximal effect; on the % scale 0 is the no-effect control and ±100 the full control effect; nearly all actives have a fitted effect of over 50% in size
# Target sequence (O75164 whole entry, looked up, the tested form may be a part): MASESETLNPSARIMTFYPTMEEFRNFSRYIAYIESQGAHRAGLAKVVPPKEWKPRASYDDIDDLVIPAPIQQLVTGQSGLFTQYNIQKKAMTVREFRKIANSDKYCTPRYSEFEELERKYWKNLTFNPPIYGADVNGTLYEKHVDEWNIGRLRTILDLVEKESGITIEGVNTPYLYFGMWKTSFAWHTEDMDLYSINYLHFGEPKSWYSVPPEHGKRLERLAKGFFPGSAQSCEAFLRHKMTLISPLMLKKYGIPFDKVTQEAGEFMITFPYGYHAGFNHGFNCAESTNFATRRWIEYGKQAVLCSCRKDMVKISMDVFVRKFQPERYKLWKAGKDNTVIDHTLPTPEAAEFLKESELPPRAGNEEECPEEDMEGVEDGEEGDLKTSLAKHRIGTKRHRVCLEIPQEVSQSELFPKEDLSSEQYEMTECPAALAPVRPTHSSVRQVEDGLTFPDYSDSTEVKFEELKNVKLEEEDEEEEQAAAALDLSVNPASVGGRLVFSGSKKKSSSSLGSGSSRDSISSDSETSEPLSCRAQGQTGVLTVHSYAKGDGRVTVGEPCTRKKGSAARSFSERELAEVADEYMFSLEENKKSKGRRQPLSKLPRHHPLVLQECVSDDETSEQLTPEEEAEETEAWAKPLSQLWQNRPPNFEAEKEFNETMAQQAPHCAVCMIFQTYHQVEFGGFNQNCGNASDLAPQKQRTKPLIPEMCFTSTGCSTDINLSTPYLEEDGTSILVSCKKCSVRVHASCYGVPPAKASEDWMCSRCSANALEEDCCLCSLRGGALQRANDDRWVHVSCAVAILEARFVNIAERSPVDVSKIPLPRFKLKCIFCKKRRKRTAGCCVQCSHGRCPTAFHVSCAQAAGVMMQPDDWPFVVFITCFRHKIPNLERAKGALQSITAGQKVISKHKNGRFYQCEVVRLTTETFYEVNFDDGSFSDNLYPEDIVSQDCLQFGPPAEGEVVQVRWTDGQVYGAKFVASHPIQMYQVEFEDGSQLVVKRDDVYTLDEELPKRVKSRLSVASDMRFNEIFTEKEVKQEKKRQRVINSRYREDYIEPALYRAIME
# BAZ2B block: BAZ2B (human) inhibition; Q9UIF8; AlphaScreen BAZ2B-H3K14Ac peptide displacement; Potency, µM (titrated, usually from 114 µM), for the others: at the top dose activity change, negative = inhibition, most hits filed as inhibitors; hit rate 4.4% among 360,000; further: potency means the concentration at half of the fitted maximal effect; on the % scale 0 is the no-effect control and ±100 the full control effect; nearly all actives have a fitted effect of over 60% in size
#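 In this displacement format the biotinylated H3(5-23) peptide acetylated at Lys14 serves as ligand at 50 nM, with BAZ2B at 50 nM in PBS pH 7.4 containing 0.01% Tween-20. Donor and acceptor beads are 10 ug/mL final.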
# Six1-Eya2 inh: blocks human Six1 binding to Eya2. AID 651725. activity change, % (no concentration beside the values). hit rate 0.56% among 360,000. AlphaScreen GST-Six1/His-Eya2 binding, biochemical; hits give low values; in the data active means activity change below about -65%; inconclusive means mostly about -30% to -63%; further: on the % scale 0 is the no-effect control and ±100 the full control effect
#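 Compounds are tested against tagged Six1 and Eya2 proteins bridged by glutathione donor and nickel acceptor beads; after a one-hour incubation at 37 °C without light, AlphaScreen emission is recorded.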
# * marks the source's active call; other numbers are inactive results; u = inconclusive; x = not tested or not shown; [ ] = dose if it differs, or a comment. Unless noted, the call rests on the fitted dose curve; in most records, active means well fitted inhibition curve with a large enough effect; inconclusive means small, poorly fitted or top-dose-only effect; inactive means no such curve, though single readings can be large or run the other way.
SMILES,G9a inh,HP1b chromo inh,CtBP-E1A inh,JMJD2A Tudor inh,BAZ2B block,Six1-Eya2 inh
COc1cc(OC)c(NC2=CC(=O)C(=O)c3ccccc32)cc1Cl,39.8µM*,u,x,u,u,-28.7
C/C=C1\COC(C(=O)NCCOCCO)(C(F)(F)F)C=C1C=C1CCCCC1 (stereo not drawn),x,36.5%,x,-15.2%,x,x
COc1ccc(N2CCN(c3nc4cc(C)ccc4cc3C=O)CC2)cc1,25.1µM*,u,-10.8,22.4µM*,12.6µM*,-11.1
CCOC(=O)CC(C)(C)/C(C)=N/Nc1ccc([N+](=O)[O-])cc1[N+](=O)[O-],8.91µM*,14.1µM*,u,u,7.08µM*,u
CCCCN(CCCC)CCNC(=O)Cn1nc(C)n2c(cc3sccc32)c1=O,4.5%[59 µM],8.9%,x,-14.5%,2.2%,x
O=C1C(Cc2ccccc2)C(c2ccccc2)N1c1ccccc1 (stereo not drawn),60.5%[12.7 µM],81.1%,9.4,49.2%,24.5%,17.3
CCCCCCSc1cc(-c2nc3cnccn3c2NCCCC)ccc1OC,x,74.0%,26.6,u,x,18.0
CN(Cc1cc(=O)n2ccsc2n1)c1ccccc1,0.0%[59 µM],40.4%,x,-6.9%,0.9%,2.4
Cc1ccc(C(=O)N2CCCC(N3CCN(c4ccccc4C)CC3)C2)c(=O)[nH]1 (stereo not drawn),10.4%,u,x,50.1µM*,-5.5%[57.1 µM],0.5
Cc1nn(CCC(=O)NC(C)C)c(=O)c2nn(-c3ccccc3)c(C)c12,-22.5%[59 µM],13.7%,x,-0.3%,-8.2%,x
Cc1cc(O)cc2c(=O)c3ccccc3sc12,-22.8%,-17.0%,x,2.3%[11.4 µM],-28.2%,-1.9
CC(C)(C)Cc1nnc(NC(=O)c2ccc3c(c2)OCO3)s1,8.91µM*,u,1.9,-19.2%,-14.6%,6.6
O=C(Nc1ccc(S(=O)(=O)N2CCCCCC2)cc1)c1cc(=O)c2ccccc2o1,0.2%[59 µM],7.9%,x,-11.5%,-2.5%,x
c1ccc(N2CCN(Cc3cccn3-c3nnc(N4CCN(C5CCCCC5)CC4)s3)CC2)cc1,-3.2%[59 µM],26.5%,x,-17.2%,7.6%[57.1 µM],x
Cc1cccc(N2CCN(S(=O)(=O)c3cn(C)c(C)n3)CC2)c1C,6.4%[59 µM],5.2%[57 µM],x,-16.6%,-8.4%,x
Cc1ccc(S(=O)(=O)NN2C(=O)/C(=C/c3cccn3C)SC2=S)cc1,44.7µM*,x,x,x,50.1µM*,x
CCn1c(-c2cccn(Cc3ccc(Cl)cc3Cl)c2=O)n[nH]c1=S,8.91µM*,-9.5%,x,-31.6%[11.4 µM],4.7%,4.4
COc1ccc(OC)c(NC(=O)c2c(NC(=O)CCC(=O)O)sc3c2CCCCC3)c1,44.7µM*,-19.3%,12.1,u,-37.3%,-2.1
COc1ncc2nc(-c3cccs3)c(=O)n(Cc3ccc(F)cc3)c2n1,24.3%[0.501 µM],x,x,x,x,x
C/C(=N\O)c1ccc2c3c([nH]c2c1)CCCC3,u,-15.1%,-15.1,u,39.8µM*,-16.9
CCOC(=O)CN1C(=O)S/C(=C/c2ccc(OC)c([N+](=O)[O-])c2)C1=O,24.9%[59 µM],27.9%,2.1,3.5%,5.6%,0.1
CC(=O)c1ccc(NC(=S)NCc2ccco2)cc1,x,28.5%,-0.9,-17.1%,u,0.1
Cc1nc2ccccc2c(=O)n1/N=C/c1ccc(O)c(O)c1O,1.26µM*,u,x,14.1µM*,u,-25.5
COc1ccc(-n2cc(-c3ccc4c(c3)OCO4)n(CC(=O)Nc3cccc(C)c3)c2=O)cc1,u,-20.4%,x,u,-38.8%,x
COc1ccc(/C=C\c2nc(=O)c3ccccc3o2)cc1,u,-2.1%[57 µM],-68.7*,u,-33.4%,14.7
SMILES,G9a inh,HP1b chromo inh,CtBP-E1A inh,JMJD2A Tudor inh,BAZ2B block,Six1-Eya2 inh
CCN(CC)CCN(CC)Cc1ccccc1Br,50.1µM*,35.1%,5.8,-1.9%,-12.0%,-0.4
COCc1cc(=O)[nH]c(Nc2nc3ccc(C)cc3o2)n1,31.4%[59 µM],52.0%,-86.6*,-20.6%,u,-84.1*
O=C(O)CCSc1nc2ccccc2s1,u,42.5%,12.0,-11.4%,3.0%,3.2
Cc1nc2ccccc2c(=O)n1/N=C/c1ccccc1O,x,36.4%,u,-12.0%,-6.7%,-27.2
Cc1cccc(-c2nc3c4ccccc4nc(NCCc4ccccc4)n3n2)c1,80.6%[59 µM],102.4%,x,56.0%,26.6%,x
CC(C)OCCCN1CN(S(=O)(=O)c2ccccc2)c2nc3ccccc3nc21,31.6µM*,45.3%,1.7,-6.4%,u,-4.7
CSc1nc(N(C)CCO)c2sc3nc(-c4ccco4)c4c(c3c2n1)CCC4,15.4%[0.0925 µM],-60.0%,-25.0,25.1µM*,50.1µM*,u
CCOC(=O)C1CCCCN1Cc1ccc(F)cc1 (stereo not drawn),10µM*,u,1.3,4.47µM*,50.1µM*,5.3
CCCCNc1c(-c2ccc(OC)c(Sc3ccc(OC)cc3)c2)nc2cnccn12,x,1.7%,-1.3,u,x,1.3
CCC(CO)Oc1cc(NCc2ccncc2)c2ncn(C(C)C)c2c1 (stereo not drawn),x,51.7%,4.3,-35.9%,x,-3.6
CN(C)[C@H]1C(=O)C(C(=O)NCN2CCCC2)=C(O)[C@]2(O)C(=O)C3=C(O)c4c(O)cccc4[C@@](C)(O)[C@H]3C[C@@H]12,7.94µM*,x,x,x,x,x
C#CCOCCOCCOCCNc1nc(N2CCN(C(=O)C(Cc3ccc(O)cc3)n3cc(C(N)CC(C)C)nn3)CC2)nc(N2CCN(C(=O)C(Cc3cc4ccccc4[nH]3)n3cc(C(N)C(C)CC)nn3)CC2)n1 (stereo not drawn),u,x,x,x,50.1µM*,x
CC[n+]1c(C)cc2c(sc3ccccc32)c1C,22.4µM*,44.1%,6.4,u,-18.6%,-4.0
CC(=O)Oc1ccc(C(=O)Cc2ccccn2)c(O)c1,u,38.0%,-5.9,-32.4%,u,0.0
COc1ccc(C)cc1N(C(=O)c1ccc(C#N)cc1)C1=NC(C)(C)CS1,28.2µM*,29.2%,-6.8,-0.4%,-19.5%,1.4
COc1cc(C(C#N)N2N=C(c3ccccc3)CC2c2ccccc2)ccc1O (stereo not drawn),-48.3%[59 µM],16.7%,5.3,-18.9%,22.9%,0.0
CCOc1ccc(OCC)c(NC(=O)c2cnn(-c3ccc(F)cc3)c2-n2cccc2)c1,-12.2%[59 µM],28.4%,x,-30.3%,-15.3%,x
COc1ccc(S(=O)(=O)CCC(=O)N2CCN(c3ccc(C(C)=O)cc3)CC2)cc1,31.6µM*,46.4%,7.6,-12.2%,-38.8%,-1.3
O=C(COC(=O)c1cn(-c2ccccc2)nc1-c1ccccc1)c1ccc([N+](=O)[O-])cc1,2.51µM*,x,x,x,u,x
Cc1c(O)ccc(C(=O)CN2CCN(c3ccccc3F)CC2)c1O,u,42.6%,x,6.6%,u,1.5
O=C(O)c1cc(N/N=C/c2c(O)ccc3ccccc23)ccc1Cl,20µM*,u,u,u,39.8µM*,u

# Compound activity as filed in PubChem.
